Assay outcomes as filed in PubChem.
NIH3T3 tox: cytotoxic compounds in NIH 3T3 cells. Potency, µM (titrated, usually from 96.7 µM), for inactives: top-dose activity change, negative = cytotoxicity, actives largely listed as inhibitors. AID 1345082. NIH 3T3 viability, CellTiter-Glo ATP luminescence, 48-72 h. hit rate 4.3% among 94,000; note: nearly all actives have a fitted effect of over 55% in size
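Cytotoxicity was measured by CellTiter-Glo ATP luminescence after 48 or 72 h compound exposure at 37 °C. Mouse NIH 3T3 fibroblasts were seeded at 400 cells/well and dosed by 23 nL pin transfer.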
HEK293 viab: counter-screen for SNCA expression inhibitors: cell viability. HEK-293-SNCA-luc viability, GF-AFC fluorescence, 24 h. Potency, µM (top dose mostly 57.1 µM), for the others: at the highest dose activity change, negative = cytotoxicity, most hits filed as cytotoxic. hit rate 0.12% among 150,000. AID 1671193;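 note: 0% = DMSO-treated cells and -100% = medium-only wells without cells; nearly all actives have a fitted effect of over 30% in size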
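Cytotoxicity counterscreen: after 24 h compound treatment of genome-edited SNCA-luciferase HEK-293 cells, live-cell protease substrate GF-AFC read by fluorescence after 30 min; activity scaled between DMSO (0%) and medium-only (-100%), curves Hill-fitted.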
SNCA expr inh: inhibitors of alpha-synuclein (SNCA) gene expression | Potency, µM (series often up to 57.2 µM), without a hit: top-dose activity change, negative = inhibition, usual class: inhibitors | hit rate 0.17% among 140,000 | AID 1671194 | HEK-293 SNCA-luciferase knock-in, luminescence, 24 h;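 note: plate controls were DMSO cells for no effect and cell-free wells for full effect; nearly all actives have a fitted effect of over 45% in size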
NPR1 antag: blocks ANP-stimulated signaling of human Npr1 receptor | Potency, µM (top dose mostly 46.3 µM), inactives show at the top dose activity change, negative = inhibition, usual class: inhibitors | P16066 | HEK293 hNpr1 GloSensor cGMP, ANP-stimulated luminescence | hit rate 1.6% among 76,000; calls by dose curve; note: nearly all actives have a fitted effect of over 60% in size
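Compound pre-incubated 30 min at room temperature on GloSensor-loaded HEK293 cells stably carrying hNpr1 and the pGS-40F cGMP biosensor. Stimulation uses hNppA at 0.1 nM final; luminescence is taken at baseline and 20 min post-agonist.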
FLuc inh: inhibitors of firefly (Photinus pyralis) luciferase. hit rate 2.5% among 76,000. Potency, µM (highest dose often 115 µM), actives largely listed as inhibitors. P08659. purified P. pyralis luciferase, luminescence, biochemical; note: nearly all actives have a fitted effect of over 65% in size
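Inhibitors were tested against purified firefly luciferase in a biochemical, low-substrate format (both substrates at 10uM) and luminescence measured with a CCD imager.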
HEK293 tox: cytotoxic compounds in HEK 293 cells | HEK 293 viability, ATP luminescence (CellTiter-Glo), 48-72 h | Potency, µM (titrated, usually from 115 µM), for inactives: at the highest dose activity change, negative = cytotoxicity, actives largely listed as inhibitors | hit rate 6.6% among 94,000 | AID 1345083; note: nearly all actives have a fitted effect of over 60% in size
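CellTiter-Glo luminescence (cellular ATP) was read after 48 or 72 hr of compound exposure at 37 degree Celsius. Cells were HEK 293 plated at 250 cells/well.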
* = called active by the depositor; i = inactive; ? = inconclusive; . = no result shown; [ ] = dose if it differs, or a comment. Hits are enriched below; roughly 7.2% of the tested compounds scored in any of these assays. Unless noted, calls come from the whole dose curve; as a rule, active = well fitted curve in the direction sought with a large enough effect; inconclusive = small, poorly fitted or top-dose-only effect, or another doubt; inactive = no such curve, though single readings can be large; an effect the other way counts as inactive or inconclusive. Unless noted, % is set by controls: 0 for no effect and ±100 for the full control effect; potency is the fitted concentration of half-maximal effect.

SMILES	NIH3T3 tox	HEK293 viab	SNCA expr inh	NPR1 antag	FLuc inh	HEK293 tox
Cc1cc(C)cc(-c2ccc(CN3CCCC(NC(=O)Nc4ccc(Cl)cc4)C3)cc2)c1 (configuration not stated)	-14%	-26%	?	.	.	-4%
Cc1oc(C(O)c2ccccc2)nc1C(=O)Nc1ccc2c(c1)NC(=O)CO2 (configuration not stated)	-17%[138 µM]	-16%[87.6 µM]	7%[87.6 µM]	2%[70.6 µM]	?	?
O=C1CCN(CC(O)Cc2ccccc2)c2cc3c(cc2CN1Cc1ccccc1)OCO3 (configuration not stated)	?	.	.	.	.	40µM*
CCN1CCN(C(=O)C2CCCCC(=O)N2)CC1 (configuration not stated)	i	-3%	-9%	3%	i	11%
FC(F)(F)c1ccc(CN2CCNc3cc(Nc4cccnc4)ncc3C2)cc1	?	-17%[87.6 µM]	-25%[87.6 µM]	?	i	32µM*
C[C@@H]1C(=O)O[C@H]2[C@H]1CC[C@@]1(C)Cc3sc(Nc4ccccc4)nc3[C@@H](C)[C@H]21	?	1%[87.6 µM]	?	?	?	?
O=C1CC2(CCN(C(=O)c3ccc4c(c3)OCO4)CC2)Oc2cc(Cl)ccc21	?	0%	-18%	-8%	i	45µM*
CCCNc1cc(N2CCC(CCC(=O)NCC)CC2)ncn1	-7%	-15%	2.5µM*	-14%	i	i
Cc1ncc(CN2CCC(C(=O)Nc3cccc(-c4cc5ccccc5[nH]4)c3)CC2)cn1	?	-9%	-5%	-1%	i	20µM*
Cc1ccc(-c2cc(N3CCCN(C(=O)c4ccccc4F)CC3)n[nH]2)cc1C	?	-10%	-12%	-24%	i	28µM*
COc1ccc(-n2nc(C3CCN(Cc4ccncc4)CC3)[nH]c2=O)cc1	?	5%	-6%	0%	i	3%
CC1=C[C@@H](CN(C)CCO)[C@H](C(C)C)C[C@H]1Cc1nnc(-c2ccc(C)cc2)o1	?	?	-4%[87.6 µM]	-2%[70.6 µM]	i	89µM*
CC(C)NC(=O)N[C@H]1CCN2C(=O)c3cc(/C=C/c4ccccc4)ccc3NC(=O)[C@H]12	i	1%[87.6 µM]	10%[87.6 µM]	5%[70.6 µM]	4µM*	2%[172 µM]
COc1cc(NC(=O)Cn2ccn3nc(-c4ccccc4)c(CO)c3c2=O)cc(OC)c1OC	?	2%	9%	-1%	i	32µM*
O=C(NC1CCCCC1)c1cn2cc(-c3ccccc3)sc2n1	?	-1%[87.6 µM]	161%[87.6 µM]	.	.	63µM*
COc1ccc(N2CCN(c3nc(C(=O)NCC4CCCCC4)cs3)CC2)cc1	-10%	6%	-5%	-15%	i	-26%
O=[S+]([O-])(NCC1CN(Cc2ccc3[nH]ccc3c2)CC12CN(c1ccccc1)C2)c1ccccc1 (configuration not stated)	22µM*	-7%	?	3%	i	22µM*
Cc1nn(-c2ccc(C(F)(F)F)cc2)c(C)c1[C@@H]1C=C[C@@H](NS(=O)(=O)c2cccs2)C1	?	-23%	-1%	-18%	i	?
CCN(CC)C(=O)C1CCC(c2nc3ncccc3o2)CC1 (configuration not stated)	-17%[138 µM]	4%[87.6 µM]	?	.	.	-23%[172 µM]
CCNc1cc(N2CCC(CCC(=O)NCc3ccc(OC)cc3)CC2)ncn1	-20%	1%	?	-25%	?	?
O=C(c1ccc2c(c1)OCO2)N1CCC2(CC1)N(Cc1ccccc1)C(=O)CS2(=O)=O	-21%	1%	13%	.	.	1%
CCOc1cccc(C2c3[nH]c4ccccc4c3CCN2C(=O)CSc2ccccc2)c1 (configuration not stated)	.	13%	44%	.	.	.
COCC1CN(C2CCC2)CC12CCN(Cc1cccc(OC)c1OC)CC2 (configuration not stated)	?	-23%	-8%	-2%	i	45µM*
